The text below walks through data of PubChem BioAssay (Tox21).

Assay [1] is described as follows: qHTS RealTime-Glo MT Cell Viability Assay in HepG2 cells - 40 hour (AID 1224870). Further: nearly all actives have a fitted effect of over 50% in size. Further: potency means the concentration at half of the fitted maximal effect. In a few lines: (§1)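 Real-time viability: cells seeded at 600 per well together with NanoLuc and cell-permeant prosubstrate, compounds added after 5 h incubation. Luminescence tracked at 0, 8, 16, 24, 32 and 40 h of exposure.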
On the technique in general: qHTS replaces the single test concentration by a dilution series.

Assay [2] is described as follows: qHTS RealTime-Glo MT Cell Viability Assay in HEK293 cells - 16 hour (AID 1224872). Further: nearly all actives have a fitted effect of over 50% in size. Further: potency means the concentration at half of the fitted maximal effect. In a few lines:
(§2)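 Homogeneous bioluminescent viability format in HEK293 cells (600 cells/well). Following 5 h at 37 C/5% CO2, 23 nL compound was pintooled; the signal was measured repeatedly during 40 h incubation.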

Assay [3] in a line: qHTS RealTime-Glo MT Cell Viability Assay in HepG2 cells - 8 hour (AID 1224873). Further: nearly all actives have a fitted effect of over 55% in size. Further: potency means the concentration at half of the fitted maximal effect. In outline:
as §1

Assay [4] is described as follows: qHTS RealTime-Glo MT Cell Viability Assay in HEK293 cells - 40 hour (AID 1224874). Further: nearly all actives have a fitted effect of over 50% in size. Further: potency means the concentration at half of the fitted maximal effect. To be noted: RealTime-Glo luminescence; max response: stronger effect = lower value. In a few lines: (§3)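 600 cells/well were plated with the nonlytic NanoLuc/prosubstrate reagent, pre-incubated 5 h, then given 23 nL of compound in DMSO. Incubation at 37 C for 40 h, with luminescence from viable-cell-reduced substrate read repeatedly from 0 h.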

Assay [5] is described as follows: A CellTox Green Cytotoxicity Assay to monitor cytotoxicity in HepG2 cells - 16 hour (AID 1224876). Further: nearly all actives have a fitted effect of over 45% in size. Further: potency means the concentration at half of the fitted maximal effect. In outline: (§4)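 HepG2 cells, 600/well, preincubated 5 h with CellTox Green dye, then exposed to Tox21 compounds in DMSO at 37 C for up to 40 h. Dead-cell DNA fluorescence read at the indicated time point.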
Assay [6] is described as follows: A CellTox Green Cytotoxicity Assay to monitor cytotoxicity in HepG2 cells - 24 hour (AID 1224878). Further: nearly all actives have a fitted effect of over 45% in size. Further: potency means the concentration at half of the fitted maximal effect. In a few lines:
as §4

Assay [7] can be described thus: A CellTox Green Cytotoxicity Assay to monitor cytotoxicity in HepG2 cells - 40 hour (AID 1224879). Further: nearly all actives have a fitted effect of over 40% in size. Further: potency means the concentration at half of the fitted maximal effect. In outline: as §4
The nature of assay [8]: qHTS RealTime-Glo MT Cell Viability Assay in HEK293 cells - 0 hour (AID 1224880). Further: nearly all actives have a fitted effect of over 45% in size. Further: potency means the concentration at half of the fitted maximal effect. In a few lines: as §3
The nature of assay [9]: A CellTox Green Cytotoxicity Assay to monitor cytotoxicity in HEK293 cells - 32 hour (AID 1224881). Further: nearly all actives have a fitted effect of over 40% in size. Further: potency means the concentration at half of the fitted maximal effect. In outline:
(§5)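 HEK293 cells, 600/well, were preincubated 5 hours and then exposed to compounds at 37 C for up to 40 hours. A cell-impermeant cyanine dye staining dead-cell DNA was read by fluorescence at 0, 8, 16, 24, 32 and 40 h time points.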

Assay [10] in a line: A CellTox Green Cytotoxicity Assay to monitor cytotoxicity in HepG2 cells - 0 hour (AID 1224882). Further: nearly all actives have a fitted effect of over 35% in size. Further: potency means the concentration at half of the fitted maximal effect. In a few lines:
as §4

The nature of assay [11]: A CellTox Green Cytotoxicity Assay to monitor cytotoxicity in HepG2 cells - 32 hour (AID 1224883). Further: nearly all actives have a fitted effect of over 50% in size. Further: potency means the concentration at half of the fitted maximal effect. In outline:
as §4

Assay [12] can be described thus: A CellTox Green Cytotoxicity Assay to monitor cytotoxicity in HEK293 cells - 8 hour (AID 1224884). Further: nearly all actives have a fitted effect of over 35% in size. Further: potency means the concentration at half of the fitted maximal effect. In a few lines:
as §5

Assay [13] in a line: qHTS RealTime-Glo MT Cell Viability Assay in HepG2 cells - 16 hour (AID 1224885). Further: nearly all actives have a fitted effect of over 50% in size. Further: potency means the concentration at half of the fitted maximal effect. In a few lines: (§6)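 Cell number in HepG2 cultures estimated from NanoLuc luminescence generated by metabolic reduction of a prosubstrate by living cells. The homogeneous, nonlytic format allowed repeated reads at 0, 8, 16, 24, 32 and 40 h of compound exposure.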
Assay [14] can be described thus: qHTS RealTime-Glo MT Cell Viability Assay in HEK293 cells - 24 hour (AID 1224886). Further: nearly all actives have a fitted effect of over 50% in size. Further: potency means the concentration at half of the fitted maximal effect. In outline:
as §2

Assay [15] in a line: qHTS RealTime-Glo MT Cell Viability Assay in HEK293 cells - 8 hour (AID 1224887). Further: nearly all actives have a fitted effect of over 50% in size. Further: potency means the concentration at half of the fitted maximal effect. In outline: as §3
A short description of assay [16]: qHTS RealTime-Glo MT Cell Viability Assay in HepG2 cells - 0 hour (AID 1224889). Further: nearly all actives have a fitted effect of over 50% in size. Further: potency means the concentration at half of the fitted maximal effect. In outline:
as §6

Assay [17] can be described thus: A CellTox Green Cytotoxicity Assay to monitor cytotoxicity in HEK293 cells - 24 hour (AID 1224875). Further: nearly all actives have a fitted effect of over 45% in size. Further: potency means the concentration at half of the fitted maximal effect. In a few lines:
as §5

Assay [18] in a line: qHTS RealTime-Glo MT Cell Viability Assay in HepG2 cells - 32 hour (AID 1224877). Further: nearly all actives have a fitted effect of over 55% in size. Further: potency means the concentration at half of the fitted maximal effect. In outline:
as §6

Assay [19] can be described thus: A CellTox Green Cytotoxicity Assay to monitor cytotoxicity in HEK293 cells - 16 hour (AID 1224888). Further: nearly all actives have a fitted effect of over 35% in size. In outline:
as §5

“And” between values parts separate entries of the source, which are not always exact repeats. Equal values may be shown once. Records with an inconclusive call do not appear. A structure can be active in one record and inactive in another. The source made the active and inactive calls. The call rests on the fitted dose curve; in most records, active means well fitted curve in the direction sought with a large enough effect in the repeat runs; inconclusive means weak or mixed curves; inactive means no such curve, though single readings can be large; an effect the other way counts as inactive or inconclusive.
On the % scale 0 is the no-effect control and ±100 the full control effect.

For `O=C(Nc1ccc(Br)cc1)c1cc(Br)cc(Br)c1O`, the Potency in [1] is 43.5 µM (active); in assay [4], 17.3 µM (active) and 19.5 µM (active); in assay [5], “inactive and 43.6 µM (active)”; in assay [6] it was 38.9 µM (active); in assay [7], 19.4 µM (active) and 24.5 µM (active) and 23.9 µM (active); in assay [8], 24.5 µM (active). Moreover, the Potency in [9] was 38.9 µM (active) and inactive; in [10], “inactive and 43.6 µM (active)”; in [11], 19.4 µM (active) and 27.5 µM (active) and 21.3 µM (active); in assay [12], “inactive and 38.9 µM (active)”; in assay [16], 21.8 µM (active). For the same compound, the Potency entry in [2], in [3], in assay [13], in [14] and in assay [15] was “inactive” throughout.

For `c1ccc(NNc2ccccc2)cc1`, the Potency entry in assay [1], in [3], in [18], in assay [6], in assay [7] and in assay [8] was “inactive” throughout. Moreover, the Potency result in assay [10], in assay [11], in assay [12], in assay [13], in assay [14] and in assay [15] was “inactive” in each case. The Potency result in assay [19] is “inactive”. In addition, the Potency was 24.5 µM (active) in assay [17]; 24.5 µM (active) in assay [9]; “inactive and 43.6 µM (active)” in assay [16].

Consider `Oc1cc(Cl)ccc1Oc1ccc(Cl)cc1Cl`, for which the Potency in assay [1] was 44.7 µM (active); in assay [2], 22.4 µM (active) and 23.9 µM (active); in [3], 22.4 µM (active) and 23.9 µM (active); in [4], 34.1 µM (active); in [17], 22.4 µM (active); in assay [18], 25.1 µM (active). Also, the Potency is 22.4 µM (active) and 21.3 µM (active) in assay [6]; 25.1 µM (active) and 23.9 µM (active) in assay [7]; 22.4 µM (active) in assay [9]; 43 µM (active) and 23.9 µM (active) in assay [11]; 50.1 µM (active) and inactive in assay [12]; 22.4 µM (active) and 23.9 µM (active) in [13]. In addition, in [14], the Potency was 22.4 µM (active) and 23.9 µM (active). Moreover, the Potency entry in assay [8] and in [16] was “inactive” each time.

Regarding `CCOC(=O)C(C)OC(=O)c1cc(Oc2ccc(C(F)(F)F)cc2Cl)ccc1[N+](=O)[O-]` (stereo not given), the Potency entry in assay [1], in [17], in assay [5], in assay [18], in assay [6] and in assay [7] was “inactive” throughout. The Potency entry in assay [8], in [9], in [10], in assay [11], in assay [12] and in [13] was “inactive” each time. Moreover, the Potency result in assay [19] and in [16] was “inactive” throughout. Also, the Potency in assay [14] is 30.7 µM (active) and inactive; in [15] it was 30.7 µM (active).

Consider `CC(C)(C)c1ccccc1O`, for which the Potency result in assay [1], in assay [2], in [3], in [18], in assay [8] and in assay [12] was “inactive” each time. Besides, the Potency entry in [13], in [14], in assay [15], in assay [19] and in assay [16] was “inactive” in each case. Also, the max response in assay [4] is -18.3% (inactive) and -0.927% (inactive). Moreover, the Potency in [5] is 44.2 µM (active); in assay [6], 49.5 µM (active); in assay [7] it was 49.5 µM (active) and 49 µM (active); in assay [9], 44.2 µM (active) and inactive; in assay [11], 49.5 µM (active).

For `O=P(O)(O)CCCl`, the Potency entry in assay [1], in assay [3], in [17], in [5], in assay [18] and in [6] was “inactive” throughout. The Potency result in assay [7], in [8], in assay [9], in assay [10], in assay [11] and in [12] was “inactive” in each case. In addition, the Potency entry in assay [13], in assay [14], in assay [15], in assay [19] and in assay [16] was “inactive” in each case. Moreover, in assay [4], the max response was -0.529% (inactive) and 21.1% (inactive).

Regarding `O=[N+]([O-])c1c(Cl)c(Cl)c(Cl)c(Cl)c1Cl`, the Potency entry in assay [1], in assay [2], in [3], in assay [17], in assay [5] and in assay [18] was “inactive” throughout. In addition, the Potency entry in assay [6], in assay [7], in assay [8], in [10], in [11] and in assay [12] was “inactive” in each case. For the same compound, the Potency result in assay [13], in assay [14], in [19] and in assay [16] was “inactive” each time. For the same compound, the max response in assay [4] is 2.95% (inactive) and 16.6% (inactive). In addition, in [9], the Potency was 21.8 µM (active) and inactive.

On to `Oc1cc(Cl)c(Cl)cc1Cl`, for which the Potency entry in assay [1], in assay [2], in assay [3], in assay [17], in [5] and in assay [18] was “inactive” in each case. Moreover, the Potency result in assay [6], in assay [7], in [8], in assay [9], in assay [10] and in assay [11] was “inactive” in each case. In addition, the Potency entry in assay [12], in assay [13], in assay [14], in assay [19] and in assay [16] was “inactive” throughout. Further, in assay [4], the max response was -18.2% (inactive) and -12.4% (inactive).

Consider `C=CC(=O)OCCO`, for which the Potency result in assay [1], in assay [2], in assay [3], in [17], in assay [18] and in assay [6] was “inactive” each time. The Potency entry in assay [7], in assay [8], in assay [9], in [11], in [12] and in assay [13] was “inactive” throughout. For the same compound, the Potency result in assay [14], in assay [15], in [19] and in assay [16] was “inactive” in each case.
